From the supplement of paper PMC10849652
Targets with a hit are over-represented here; the source holds about 7,900 in all. About 0.6% of all pairs of compound and target were hits. A number with no mark means an inactive call.

Tests used:
Assay in all cases: log2 fold change, soluble protein after heating vs DMSO (PISA); higher = thermal stabilisation; K562 cells, 10 uM, 30 min; active = over 0.2 and 3.5 SD of the protein, either way, in both replicates (recomputed)
[1] = compound: NC(=O)Nc1cc(-c2cccc(F)c2)sc1C(=O)N[C@H]1CCCNC1
Method in brief: (§1)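 K562 cells at 2×10^6 cells/mL were treated for 30 min with 10 μM compound, and aliquots were heated for 3 min over 48°C-58°C before pooling. Extraction used PBS with 0.5% NP-40 at 4°C, and soluble protein was the supernatant after 21,000xg for 90 min, measured by TMTpro 16plex LC-MS/MS with channel sums equalised. Thermal stability values, relative to control samples and from duplicates, are log2 fold changes.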

[2] = compound: NC(=O)c1cnc(N[C@@H]2CCCC[C@@H]2N)nc1Nc1cccc(-n2nccn2)c1
Method in brief: as §1

[3] = compound: NCC(=O)Nc1ccc(-n2nc(C(F)(F)F)cc2-c2ccc3c(ccc4ccccc43)c2)cc1
Method in brief: as §1

[4] = compound: Nc1ccccc1NC(=O)c1ccc(CNC(=O)OCc2cccnc2)cc1 [entinostat]
Method in brief: as §1

[5] = compound: O=C(CCCCCCC(=O)Nc1ccccc1)NO [vorinostat]
Method in brief: as §1

[6] = compound: O=C(CCCCCCNC(=O)c1cnc(N(c2ccccc2)c2ccccc2Cl)nc1)NO [citarinostat]
Method in brief: as §1

[7] = compound: c1cc(OCCN2CCCCC2)cc(-c2n[nH]c3ccc(-c4nnc[nH]4)cc23)c1
Method in brief: as §1

[8] = compound: c1cn2cc(-c3ccc4cn[nH]c4c3)nc(Nc3ccc(N4CCOCC4)cc3)c2n1 [entospletinib]
Method in brief: as §1

[9] = compound: NC1(c2ccc(-c3nc4ccn5c(=O)[nH]nc5c4cc3-c3ccccc3)cc2)CCC1
Method in brief: as §1

[10] = compound: O=C(O)c1ccc2c(c1)nc(Nc1cccc(Cl)c1)c1ccncc12 [silmitasertib]
Method in brief: as §1

[11] = compound: O=C1NC(=O)C(c2cnc3ccccn23)=C1c1cn2c3c(cc(F)cc13)CN(C(=O)N1CCCCC1)CC2
Method in brief: as §1

Sequence of UniProt Q7Z2Z2 (Q7Z2Z2 whole entry, looked up): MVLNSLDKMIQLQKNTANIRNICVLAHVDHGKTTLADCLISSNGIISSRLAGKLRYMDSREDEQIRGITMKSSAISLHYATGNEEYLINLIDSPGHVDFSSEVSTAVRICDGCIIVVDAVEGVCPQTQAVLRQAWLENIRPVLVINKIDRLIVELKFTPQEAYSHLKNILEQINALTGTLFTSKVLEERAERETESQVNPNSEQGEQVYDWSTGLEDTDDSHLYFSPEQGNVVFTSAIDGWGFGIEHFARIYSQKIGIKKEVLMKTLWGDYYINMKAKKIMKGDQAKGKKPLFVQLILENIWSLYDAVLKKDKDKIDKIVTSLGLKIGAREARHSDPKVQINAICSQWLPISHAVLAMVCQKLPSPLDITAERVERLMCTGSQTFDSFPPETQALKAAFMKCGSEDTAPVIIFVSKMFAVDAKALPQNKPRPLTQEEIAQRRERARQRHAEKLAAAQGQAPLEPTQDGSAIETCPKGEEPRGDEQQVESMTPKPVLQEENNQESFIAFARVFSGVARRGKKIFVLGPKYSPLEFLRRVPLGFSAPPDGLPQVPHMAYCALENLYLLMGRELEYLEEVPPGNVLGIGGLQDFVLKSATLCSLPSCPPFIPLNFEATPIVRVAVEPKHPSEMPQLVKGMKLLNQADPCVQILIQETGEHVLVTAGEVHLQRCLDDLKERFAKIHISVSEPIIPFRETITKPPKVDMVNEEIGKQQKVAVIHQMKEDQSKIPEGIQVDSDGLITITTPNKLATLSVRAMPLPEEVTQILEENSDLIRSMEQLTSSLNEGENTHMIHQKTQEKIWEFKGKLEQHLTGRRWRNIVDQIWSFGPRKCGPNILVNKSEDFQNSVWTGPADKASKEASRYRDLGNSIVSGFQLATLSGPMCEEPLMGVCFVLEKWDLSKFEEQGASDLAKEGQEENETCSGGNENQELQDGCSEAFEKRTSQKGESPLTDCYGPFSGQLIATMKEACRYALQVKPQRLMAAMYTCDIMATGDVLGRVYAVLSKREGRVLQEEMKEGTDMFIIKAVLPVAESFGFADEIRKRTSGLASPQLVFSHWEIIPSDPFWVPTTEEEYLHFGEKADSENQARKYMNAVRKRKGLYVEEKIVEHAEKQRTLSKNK
Sequence of UniProt O00471 (O00471 whole entry, looked up): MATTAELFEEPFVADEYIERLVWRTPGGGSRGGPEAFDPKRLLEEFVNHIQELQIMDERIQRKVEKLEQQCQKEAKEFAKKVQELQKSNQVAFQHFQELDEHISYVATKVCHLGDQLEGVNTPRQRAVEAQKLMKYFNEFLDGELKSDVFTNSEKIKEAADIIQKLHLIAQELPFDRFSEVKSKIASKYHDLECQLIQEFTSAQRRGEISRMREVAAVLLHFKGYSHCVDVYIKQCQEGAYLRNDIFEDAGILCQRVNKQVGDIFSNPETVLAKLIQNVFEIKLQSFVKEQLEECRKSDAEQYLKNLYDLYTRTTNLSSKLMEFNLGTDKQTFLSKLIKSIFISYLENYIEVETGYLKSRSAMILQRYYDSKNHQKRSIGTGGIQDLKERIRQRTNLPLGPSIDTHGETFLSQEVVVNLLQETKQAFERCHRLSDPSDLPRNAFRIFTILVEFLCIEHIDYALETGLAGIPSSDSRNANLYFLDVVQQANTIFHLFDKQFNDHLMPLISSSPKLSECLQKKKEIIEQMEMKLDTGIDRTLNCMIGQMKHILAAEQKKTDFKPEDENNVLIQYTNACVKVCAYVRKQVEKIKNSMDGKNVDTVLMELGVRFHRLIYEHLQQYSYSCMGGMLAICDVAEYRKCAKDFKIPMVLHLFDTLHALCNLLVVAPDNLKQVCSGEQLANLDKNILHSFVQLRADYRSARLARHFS
Sequence of UniProt Q16643 (Q16643 whole entry, looked up): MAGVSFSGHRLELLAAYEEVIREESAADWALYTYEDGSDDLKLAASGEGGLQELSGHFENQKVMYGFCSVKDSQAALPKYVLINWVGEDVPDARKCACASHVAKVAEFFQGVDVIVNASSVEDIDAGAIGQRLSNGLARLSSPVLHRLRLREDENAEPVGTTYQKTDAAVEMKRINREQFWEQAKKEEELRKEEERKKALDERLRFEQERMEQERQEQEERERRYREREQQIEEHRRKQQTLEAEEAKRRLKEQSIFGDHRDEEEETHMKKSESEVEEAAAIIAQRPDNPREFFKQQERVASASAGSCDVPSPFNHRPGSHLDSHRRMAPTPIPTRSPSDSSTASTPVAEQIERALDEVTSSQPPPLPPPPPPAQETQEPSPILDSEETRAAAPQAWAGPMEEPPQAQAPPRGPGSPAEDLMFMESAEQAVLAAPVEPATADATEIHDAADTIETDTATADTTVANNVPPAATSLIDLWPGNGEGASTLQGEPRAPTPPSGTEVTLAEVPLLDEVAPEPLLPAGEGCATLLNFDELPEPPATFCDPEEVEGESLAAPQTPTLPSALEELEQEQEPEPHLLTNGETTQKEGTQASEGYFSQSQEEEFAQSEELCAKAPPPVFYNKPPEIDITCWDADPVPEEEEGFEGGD
Sequence of UniProt Q8TCE6 (Q8TCE6 whole entry, looked up): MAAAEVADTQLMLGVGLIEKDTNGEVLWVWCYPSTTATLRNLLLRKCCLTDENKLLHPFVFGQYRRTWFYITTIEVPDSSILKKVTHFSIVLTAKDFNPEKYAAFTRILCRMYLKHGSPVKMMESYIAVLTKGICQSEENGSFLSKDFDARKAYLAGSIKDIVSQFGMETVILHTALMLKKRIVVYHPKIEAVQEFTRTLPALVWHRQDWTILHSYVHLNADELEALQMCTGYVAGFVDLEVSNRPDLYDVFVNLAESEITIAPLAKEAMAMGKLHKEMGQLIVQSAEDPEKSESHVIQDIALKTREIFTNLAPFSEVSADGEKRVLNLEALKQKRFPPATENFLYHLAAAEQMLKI
Sequence of UniProt P07711 (P07711 whole entry, looked up): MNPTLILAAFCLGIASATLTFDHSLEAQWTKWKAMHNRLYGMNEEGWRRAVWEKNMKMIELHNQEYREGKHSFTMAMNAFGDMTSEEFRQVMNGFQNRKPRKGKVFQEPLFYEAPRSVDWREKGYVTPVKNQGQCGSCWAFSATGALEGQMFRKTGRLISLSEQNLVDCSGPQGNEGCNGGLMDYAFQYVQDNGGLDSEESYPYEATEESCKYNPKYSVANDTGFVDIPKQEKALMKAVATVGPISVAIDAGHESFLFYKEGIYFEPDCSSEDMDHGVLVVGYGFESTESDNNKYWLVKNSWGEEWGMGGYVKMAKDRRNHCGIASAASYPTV
Sequence of UniProt P68104 (P68104 whole entry, looked up): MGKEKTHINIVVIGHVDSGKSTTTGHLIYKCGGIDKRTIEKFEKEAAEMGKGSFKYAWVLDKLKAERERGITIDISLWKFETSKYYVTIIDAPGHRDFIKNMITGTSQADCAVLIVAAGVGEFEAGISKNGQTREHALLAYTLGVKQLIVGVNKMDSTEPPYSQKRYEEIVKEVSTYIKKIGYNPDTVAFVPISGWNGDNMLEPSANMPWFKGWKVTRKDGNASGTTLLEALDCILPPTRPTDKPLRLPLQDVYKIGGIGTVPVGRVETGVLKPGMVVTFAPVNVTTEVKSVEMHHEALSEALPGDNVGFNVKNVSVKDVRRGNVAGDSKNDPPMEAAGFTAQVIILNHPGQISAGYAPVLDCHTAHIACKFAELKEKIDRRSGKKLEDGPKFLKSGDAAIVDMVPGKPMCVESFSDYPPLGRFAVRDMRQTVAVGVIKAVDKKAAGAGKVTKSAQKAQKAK
Sequence of UniProt Q13409 (Q13409 whole entry, looked up): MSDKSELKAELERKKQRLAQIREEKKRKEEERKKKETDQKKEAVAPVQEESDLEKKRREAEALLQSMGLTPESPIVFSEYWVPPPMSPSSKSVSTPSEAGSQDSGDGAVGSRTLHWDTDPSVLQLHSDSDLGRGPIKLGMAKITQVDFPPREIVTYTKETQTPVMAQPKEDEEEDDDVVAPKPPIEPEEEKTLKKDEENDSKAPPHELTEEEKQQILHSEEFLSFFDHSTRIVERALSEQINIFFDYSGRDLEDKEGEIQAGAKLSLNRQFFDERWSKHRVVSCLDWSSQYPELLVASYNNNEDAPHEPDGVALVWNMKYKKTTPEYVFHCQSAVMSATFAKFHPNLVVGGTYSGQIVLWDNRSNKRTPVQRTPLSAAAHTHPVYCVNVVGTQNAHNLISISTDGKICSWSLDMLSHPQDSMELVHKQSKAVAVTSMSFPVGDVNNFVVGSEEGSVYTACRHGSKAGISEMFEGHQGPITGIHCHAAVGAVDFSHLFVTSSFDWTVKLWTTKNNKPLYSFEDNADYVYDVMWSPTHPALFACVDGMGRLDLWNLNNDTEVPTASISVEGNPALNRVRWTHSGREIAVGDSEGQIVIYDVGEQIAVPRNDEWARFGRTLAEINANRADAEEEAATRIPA
Sequence of UniProt Q13948 (Q13948 whole entry, looked up): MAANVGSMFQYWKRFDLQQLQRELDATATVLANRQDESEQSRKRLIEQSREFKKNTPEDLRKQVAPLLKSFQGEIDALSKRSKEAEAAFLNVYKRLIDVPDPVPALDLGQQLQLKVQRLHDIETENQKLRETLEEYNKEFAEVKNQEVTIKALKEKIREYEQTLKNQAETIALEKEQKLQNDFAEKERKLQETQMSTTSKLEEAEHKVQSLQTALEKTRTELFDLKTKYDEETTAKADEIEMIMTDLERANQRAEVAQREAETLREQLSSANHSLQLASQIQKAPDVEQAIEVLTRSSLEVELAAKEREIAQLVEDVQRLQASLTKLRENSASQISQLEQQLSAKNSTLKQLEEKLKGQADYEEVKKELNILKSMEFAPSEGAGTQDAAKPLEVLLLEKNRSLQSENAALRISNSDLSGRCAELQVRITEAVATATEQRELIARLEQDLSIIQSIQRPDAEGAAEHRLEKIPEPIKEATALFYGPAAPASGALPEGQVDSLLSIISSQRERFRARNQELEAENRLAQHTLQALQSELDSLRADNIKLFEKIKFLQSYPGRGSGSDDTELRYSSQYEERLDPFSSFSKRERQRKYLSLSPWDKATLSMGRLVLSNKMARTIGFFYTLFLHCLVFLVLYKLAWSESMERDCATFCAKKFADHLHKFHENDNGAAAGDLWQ

Row | Target | log2 fold change [1] | log2 fold change [2] | log2 fold change [3] | log2 fold change [4] | log2 fold change [5] | log2 fold change [6] | log2 fold change [7] | log2 fold change [8] | log2 fold change [9] | log2 fold change [10] | log2 fold change [11]
1 | DAXX (UniProt Q9UER7) | 0.093 | -0.103 | -0.08 | -0.099 | 0.034 | 0.075 | -0.076 | -0.025 |  |  | 
2 | DTWD1 (UniProt Q8N5C7) | -0.001 | 0.014 | -0.04 | 0.063 | 0.246 (active) | -0.001 | -0.064 | 0.039 | -0.147 | -0.004 | 0.014
3 | EFL1 (UniProt Q7Z2Z2) | 0.001 | -0.023 | -0.026 | 0.025 | 0.071 | 0.047 | -0.023 | -0.06 | -0.106 | 0.017 | -0.025
4 | CYB561A3 isoform 2 (UniProt Q8NBI2) | -0.019 | -0.075 |  | -0.004 | -0.254 | -0.081 | 0.035 | 0.315 | -0.066 | 0.04 | 
5 | EIF3J isoform 2 (UniProt O75822) | -0.094 | -0.197 | 0.023 | -0.041 |  |  |  |  | -0.102 | -0.11 | 0.002
6 | DFFB (UniProt O76075) | 0.028 | -0.064 | 0.069 | 0 | 0.016 | 0.057 | -0.08 | -0.024 | -0.037 | 0.087 | 0.048
7 | EEF1B2 (UniProt P24534) | 0.012 | -0.112 | -0.09 | 0.04 | 0.02 | 0.004 | -0.035 | 0.038 | -0.035 | 0.027 | -0.007
8 | FAM193B (UniProt Q96PV7) | 0.22 | -0.053 | -0.014 | 0.25 |  | 0.032 | -0.205 | -0.031 |  |  | 0.149
9 | CTSL (UniProt P07711) | 0.082 | -0.045 | 0.039 | -0.074 | -0.053 | -0.018 | -0.011 | 0.091 | -0.123 | 0.027 | -0.079
10 | CUX1 isoform 2 (UniProt Q13948) | -0.027 | -0.031 | -0.026 | 0.343 (active) | 0.076 | 0.137 | -0.03 | -0.019 | -0.033 | -0.016 | -0.047
11 | DCAF13 (UniProt Q9NV06) | -0.004 | 0.049 | 0.077 | -0.058 | 0.004 | -0.044 | -0.077 | 0.061 | 0.196 | 0.108 | 0.054
12 | DENND10 (UniProt Q8TCE6) | 0.018 | 0 | -0.069 | -0.076 |  | 0.07 | 0.054 | -0.006 | -0.089 | 0.037 | 0.073
13 | CTSZ (UniProt Q9UBR2) | -0.029 | -0.005 | 0.044 | -0.023 | 0.013 | 0.019 | 0.006 | 0.13 | -0.511 (active) | 0.008 | -0.047
14 | EIF2AK1 (UniProt Q9BQI3) | -0.034 | 0.018 | 0.001 | 0.129 | -0.058 |  |  |  | -0.023 | 0 | 0.133
15 | EZH2 isoform 2 (UniProt Q15910) | 0.316 | -0.004 | 0.33 | -0.039 |  |  |  |  | 0.342 | 0.046 | -0.118
16 | DDX11 (UniProt Q96FC9) | -0.1 | -0.099 | 0.032 | -0.009 |  |  |  |  | -0.061 | 0.191 | -0.007
17 | EXOC2 (UniProt Q96KP1) | 0.039 | -0.084 | -0.024 | 0.052 | -0.013 | 0.105 | -0.102 | -0.005 | -0.218 | 0.035 | 0.028
18 | DYNC1I2 isoform 2 (UniProt Q13409) | 0.181 | 0 |  | -0.206 |  | 0.094 | -0.035 | 0.082 | -0.037 | -0.154 | -0.127
19 | DYNC1LI2 (UniProt O43237) | 0.093 | -0.021 | -0.075 | -0.026 | 0.075 | -0.101 | -0.108 | -0.005 | 0.206 | 0.214 | 0.158
20 | EIF4E2 (UniProt O60573) | 0.054 | -0.015 | -0.048 | 0.075 |  | 0.245 | 0.079 | -0.107 | 0.085 | 0.019 | 0.003
21 | FAM241A (UniProt Q8N8J7) | 0.661 (active) | -0.033 | -0.004 | 0.424 (active) | -0.005 | -0.09 | -0.058 | -0.008 | -0.032 | 0.045 | 
22 | DBN1 isoform 3 (UniProt Q16643) | 0.098 | 0.027 | -0.003 | -0.036 | 0.128 | -0.032 | -0.053 | -0.038 | -0.039 | 0.066 | -0.03
23 | DHRS13 (UniProt Q6UX07) | 0.182 | -0.012 | 0.156 | 0.043 | -0.013 | 0.1 | -0.06 | -0.111 | 0.102 | 0.087 | 
24 | EMD (UniProt P50402) | -0.012 | -0.064 | -0.041 | -0.031 | -0.017 | -0.076 | -0.141 | 0.102 | -0.068 | 0.054 | -0.084
25 | EEF1A1 (UniProt P68104) | -0.046 | 0.084 | 0.191 | -0.017 |  | -0.04 | 0.07 | 0.046 | 0.091 | -0.11 | 0.023
26 | EIF4G3 isoform 3 (UniProt O43432) | 0.012 | -0.092 | -0.016 | 0.01 |  | -0.114 | -0.515 (active) | 0.118 | -0.062 | 0.146 | 
27 | EXOC5 (UniProt O00471) | 0.01 | -0.101 | -0.063 | 0.069 | 0.086 | 0.027 | -0.153 | 0.002 | -0.222 | 0.042 | -0.02
